Source: PubChem BioAssay AID813 (Sanford-Burnham Center for Chemical Genomics, 2007)
Among all 64,000 compounds or so, fewer than 10 were called active.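 The calls were made as follows: active = activation factor of at least 2 at 20 µM, relative to controls; inactive = the rest.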 A selection follows.

Target: Alkaline phosphatase, tissue-nonspecific isozyme (Homo sapiens) (UniProt P05186)
Test: human TNAP enzyme activators, primary screen, biochemical, luminescent, intermediate phosphate acceptor level (AID 813)
Conditions: purified TNAP, CDP-star luminescence, 100 mM DEA, 30 min; at 20 µM; stronger effect = higher value; scale: 0 levamisole-inhibited, 1 vehicle-only enzyme

Sequence of Alkaline phosphatase, tissue-nonspecific isozyme (Homo sapiens) (P05186 whole entry, looked up): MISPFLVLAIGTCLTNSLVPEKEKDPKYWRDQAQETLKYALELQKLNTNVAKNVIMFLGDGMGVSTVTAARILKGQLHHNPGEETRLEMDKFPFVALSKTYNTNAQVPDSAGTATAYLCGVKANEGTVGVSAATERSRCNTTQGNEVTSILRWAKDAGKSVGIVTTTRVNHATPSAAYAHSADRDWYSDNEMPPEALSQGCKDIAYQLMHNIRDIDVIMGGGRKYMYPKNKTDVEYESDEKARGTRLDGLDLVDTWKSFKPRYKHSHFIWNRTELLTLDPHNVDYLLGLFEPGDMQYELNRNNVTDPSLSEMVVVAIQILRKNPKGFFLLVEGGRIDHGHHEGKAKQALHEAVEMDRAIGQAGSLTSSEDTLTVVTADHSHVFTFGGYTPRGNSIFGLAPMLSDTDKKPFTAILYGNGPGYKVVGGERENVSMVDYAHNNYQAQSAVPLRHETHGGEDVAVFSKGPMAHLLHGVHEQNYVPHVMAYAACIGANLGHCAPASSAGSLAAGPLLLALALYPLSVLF

Activation factor, inactive:
CCCn1c(SCC(N)=O)nnc1C(C)C 0.9
C=CCn1c(C2CC(=O)N(c3ccc(C)cc3)C2)nc2ccccc21 (stereo unspecified) 0.9
CCN(CC)S(=O)(=O)c1cccc(C(=O)NCC(=O)OCC(=O)NCc2ccccc2)c1 0.9
COc1cc(C(O)c2nc3ccccc3n2C)cc(OC)c1OC (stereo unspecified) 0.9
Cc1ccnc(N2CCCC(C(=O)Nc3cc(F)ccc3C)C2)n1 (stereo unspecified) 0.9
CCOC(=O)CNC(=O)c1nn(-c2cccc(OC)c2)c(=O)c2ccccc12 0.9
CC(=O)N1CCc2cc(S(=O)(=O)Nc3ccccc3N3CCN(C)CC3)ccc21 1
CC(=NCc1ccco1)C1=C(O)c2ccccc2C1=O 0.9
Cc1ccc(-c2noc(CSc3nnc(-c4ccccc4)n3C)n2)cc1 1
Cc1cc(C)nc(NC2=NCC(=O)N2c2ccc(Cl)cc2)n1 0.9
Nc1nonc1C(=O)NCCc1ccccc1 0.9
CCc1cccc(C)c1NC(=O)CSc1nnc(-c2ccco2)n1N 1.1
Cc1ncn(C23CC4CC(CC(O)(C4)C2)C3)n1 1
CCOc1ccc(C(=O)NC2CCN(S(=O)(=O)CC)CC2)cc1 0.9
CC1Cc2nc(SCC(=O)Nc3ccccc3F)n(C)c(=O)c2S1 (stereo unspecified) 1
COc1ccc(-n2c(SCC(=O)Nc3ccc4c(c3)OCO4)nnc2C(C)N2CCCCC2)cc1 (stereo unspecified) 1
CCC(C)(C)n1nnnc1C(c1ccccc1OC)N1CCSCC1 (stereo unspecified) 0.9
Cc1coc2c(O)cc3c(c12)OC1(N2CCCCC2)C(=O)NCCCC31 (stereo unspecified) 0.9
COCCN1C(=O)c2oc3c(C)cc(C)cc3c(=O)c2C1c1cccc(O)c1 (stereo unspecified) 0.8
CCOC(=O)c1cccc(NC(=O)C2CCCN(S(=O)(=O)c3cnc[nH]3)C2)c1 (stereo unspecified) 0.9
CSc1nc(O)c(Cc2ccccc2)c(=O)[nH]1 1
CC(=O)N=c1ncn(CC(COC(C)=O)OC(C)=O)c2nc[nH]c12 (stereo unspecified) 0.9
O=C(CCN1C(=O)c2ccccc2C1=O)Nc1ccncc1 1
CCOC(=O)CSc1nc2c(c(=O)n(Cc3ccccc3Cl)c(=O)n2C)n1C 0.9
O=C(O)c1cc(S(=O)(=O)N2CCCCCC2)c(Cl)cc1Cl 1
Cc1cc(C)nc(N2C(=O)CC(Cc3ccccc3)C2=O)n1 (stereo unspecified) 0.9
CC(=O)OC(C(=O)NCCc1ccccc1)c1cccnc1 (stereo unspecified) 1
Cc1ccc(S(=O)(=O)NCc2csc(C)n2)c(C)c1 0.9
Cc1cc(C)cc(N(CC(=O)Nc2c(C)n(C)n(-c3ccccc3)c2=O)S(C)(=O)=O)c1 0.9
COc1ccc(C(=O)N(CCN2CCOCC2)CC(=O)NC2CCCC2)cc1OC 0.9
O=C(OCC(=O)N1CCN(C(=O)c2ccco2)CC1)c1ccccc1Cc1ccccc1 1
O=C1CC(Cc2ccccc2)C(=O)N1c1ccc(Cl)cn1 (stereo unspecified) 1
CCn1cc(C(=O)N2CCN(C3CCCCC3)CC2)c2cc(OC)c(OC)cc2c1=O 0.9
CC/C(=N\O)C(C)(C)/[N+]([O-])=C/c1ccc(Br)cc1 0.9
CCCCOc1ccc(C(=O)NCc2ccco2)cc1 0.9
CCOC(=O)N1CCN(C(=O)c2ccc3nc4cc(Cl)ccc4c(=O)n3c2)CC1 0.9
CCc1c(C)c2c(C)[nH]nc2oc1=O 0.8
Cc1nn(C)c(C)c1S(=O)(=O)N1CCc2ccccc21 1
CCCCNC(=O)CSc1nnc(-c2ccco2)n1C 1
CCc1nc2oc3ccccc3c(=O)c2c(=O)n1Cc1ccc(OC)cc1 0.9
O=C(O)CC(c1ccccc1)n1cnnn1 (stereo unspecified) 1
Cc1cc(N2C(=O)C(=O)/C(=C(/O)c3ccc(Cl)cc3)C2c2cccc(Br)c2)no1 (stereo unspecified) 0.8
COc1ccc(C2C3=C(OC(C)=O)c4ccccc4C3=Nc3c2c(=O)n(C)c(=O)n3C)cc1 (stereo unspecified) 0.8
Cc1ccc(S(=O)(=O)NCC(=O)OCC(=O)N2CCc3ccccc32)cc1 0.8
CCCS(=O)(=O)C(=C1Nc2ccccc2N1)S(=O)(=O)CCC 0.9
Fc1cc(F)c2nc(N3CCOCC3)sc2c1 0.9
Cc1cccc(NC(=O)c2ccc3ccccc3n2)n1 0.9
COc1cc(OC)c(C(=O)NC2CC(C)(C)NC(C)(C)C2)cc1OC 1
C=CCn1c(SCC(=O)NC23CC4CC(CC(C4)C2)C3)nc(O)cc1=O 0.9
NC(=O)c1ccsc1NC(=O)c1ccco1 0.8
CCCCn1nc(C(=O)N2CCc3ccccc32)c2ccccc2c1=O 0.9
CCOc1cc(C)c(Cl)cc1S(=O)(=O)n1nnc2ccccc21 0.9
COc1ccc(S(=O)(=O)N2CCCC(C(=O)N3CCN(C)CC3)C2)cc1C (stereo unspecified) 1
CCN(CC)c1ccc2cc(C(=O)O)c(=O)oc2c1 1
COc1ccc(C2C(C#N)=C(N)Oc3cc(N)ccc32)cc1OC (stereo unspecified) 1
Cc1ccc(S(=O)(=O)NCCN2CCOCC2)cc1C 1
CC(=O)NCC(=O)N(C)C(C(=O)Nc1ccc2c(c1)OCCO2)c1ccccc1 (stereo unspecified) 1
O=C(Cn1[nH]c(=O)c2ccccc2c1=O)Nc1cccc(-c2nnc3n2CCCCC3)c1 0.9
CC(=O)N(CC1CCCO1)C1(C(=O)NC2CCCC2)CCCCC1 (stereo unspecified) 1
CC(C)OCCCNc1nc2c(c(=O)n(Cc3ccccc3F)c(=O)n2C)n1C 0.9
CC1(C)CC(=O)C2=C(C1)NCN(CCCN1CCOCC1)C2 0.9
CCCOc1ccc(CN(CCO)CCO)cc1C(=O)OC 0.9
O=C(CN1CCN(C(=O)c2cccc(F)c2)CC1)Nc1ccccc1F 1.1
CCC(=O)N1c2ccc(S(=O)(=O)CCC(=O)N3CCN(c4ccccc4)CC3)cc2CC1C (stereo unspecified) 0.9
CC(C)c1cc(C(=O)O)on1 1
Cc1oc(CC(C)C)c(CN2CCCC2)c1C(=O)O 0.9
